For some assays here: Results with a measured potency or affinity are listed apart.
Legend:
Set-up in all cases: scale not given: direction of the effect not stated beside the values
[1] = target: Protein translocase subunit SecA (Escherichia coli (strain K12)) (UniProt P10408); experiment: Assay to Identify E. coli SecA ATPase Inhibitors; type: functional; conditions: 30 µM
[2] = target: T1, Ubiquitin-activating enzyme e1, putative (Leishmania donovani (strain BPK282A1)) (UniProt E9BSI1); experiment: Leishmania donovani Ubiquitin Activating Enzyme (LdE1); type: functional; conditions: 30 µM
T1 sequence (whole entry): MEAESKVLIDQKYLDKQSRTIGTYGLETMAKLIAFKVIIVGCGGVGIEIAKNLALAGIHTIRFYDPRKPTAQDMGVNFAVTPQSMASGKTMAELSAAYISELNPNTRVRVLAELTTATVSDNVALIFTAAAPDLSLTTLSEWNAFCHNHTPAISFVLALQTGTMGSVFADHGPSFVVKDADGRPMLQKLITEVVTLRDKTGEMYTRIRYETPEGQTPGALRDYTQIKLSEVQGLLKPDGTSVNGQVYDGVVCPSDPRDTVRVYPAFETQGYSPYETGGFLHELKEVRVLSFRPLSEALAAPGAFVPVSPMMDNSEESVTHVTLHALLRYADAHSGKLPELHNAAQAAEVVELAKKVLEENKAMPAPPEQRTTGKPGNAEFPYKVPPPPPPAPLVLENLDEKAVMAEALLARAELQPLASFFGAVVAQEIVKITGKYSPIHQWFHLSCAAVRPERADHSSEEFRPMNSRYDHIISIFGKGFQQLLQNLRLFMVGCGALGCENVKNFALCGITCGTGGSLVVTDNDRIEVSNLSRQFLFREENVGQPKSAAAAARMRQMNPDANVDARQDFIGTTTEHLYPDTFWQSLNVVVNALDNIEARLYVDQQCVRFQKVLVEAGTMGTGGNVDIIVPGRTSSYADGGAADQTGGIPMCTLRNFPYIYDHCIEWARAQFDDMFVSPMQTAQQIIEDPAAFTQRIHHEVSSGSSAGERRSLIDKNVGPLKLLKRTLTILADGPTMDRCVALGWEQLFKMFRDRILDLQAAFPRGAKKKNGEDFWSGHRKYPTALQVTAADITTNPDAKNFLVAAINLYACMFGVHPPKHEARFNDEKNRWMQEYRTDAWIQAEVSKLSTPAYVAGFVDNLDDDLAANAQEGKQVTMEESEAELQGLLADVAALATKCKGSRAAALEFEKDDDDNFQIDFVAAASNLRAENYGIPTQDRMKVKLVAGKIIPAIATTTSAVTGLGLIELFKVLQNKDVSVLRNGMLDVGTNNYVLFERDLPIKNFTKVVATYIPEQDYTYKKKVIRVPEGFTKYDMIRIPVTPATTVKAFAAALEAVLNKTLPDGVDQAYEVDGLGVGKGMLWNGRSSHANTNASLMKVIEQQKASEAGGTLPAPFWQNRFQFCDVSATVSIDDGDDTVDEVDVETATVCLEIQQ

[3] = target: AMP-activated protein kinase, AMPK (Homo sapiens) (UniProt P54646+O43741+P54619+Q9UGJ0+Q9Y478+Q13131+Q9UGI9); experiment: AMP-dependent Kinase enzyme assay. An in vitro enzyme assay that detects ADP turnover that is directly proportional to AMPK activity. This uses naive AMPK that is activated during the assay with MK-8722; type: functional; conditions: 30 µM
[4] = target: Sialic acid-binding Ig-like lectin 9 (Homo sapiens) (UniProt Q9Y336); experiment: Hs-Siglec9 ALPHAscreen SOP 20170721; conditions: 10 µM
Sialic acid-binding Ig-like lectin 9 (Homo sapiens), sequence (Q9Y336 whole entry): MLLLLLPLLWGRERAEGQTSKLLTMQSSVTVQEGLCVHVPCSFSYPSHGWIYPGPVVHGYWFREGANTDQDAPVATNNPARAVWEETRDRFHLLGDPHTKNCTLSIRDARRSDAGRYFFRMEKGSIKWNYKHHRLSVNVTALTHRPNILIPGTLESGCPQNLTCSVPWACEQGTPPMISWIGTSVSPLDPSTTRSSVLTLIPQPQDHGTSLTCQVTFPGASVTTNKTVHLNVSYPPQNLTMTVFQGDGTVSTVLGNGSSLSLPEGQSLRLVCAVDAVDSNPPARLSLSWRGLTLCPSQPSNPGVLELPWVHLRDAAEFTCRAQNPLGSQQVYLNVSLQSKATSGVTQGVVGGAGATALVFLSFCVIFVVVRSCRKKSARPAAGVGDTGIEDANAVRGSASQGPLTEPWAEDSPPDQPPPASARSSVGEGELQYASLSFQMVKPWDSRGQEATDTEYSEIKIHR

Trypanosoma cruzi = experiment: Trypanosoma cruzi phosphomannomutase and mannose-1-phosphate guanylyltransferase assay; type: functional; conditions: 10 µM
[5] = target: T2, Arginase-2, mitochondrial (Homo sapiens) (UniProt P78540); experiment: in vitro enzyme assay to detect the production of urea directly proportional to the activity of Arginase II; type: functional; conditions: 33.3 µM; further: in the data most compounds retested in dose-response had high values
T2 sequence (whole entry): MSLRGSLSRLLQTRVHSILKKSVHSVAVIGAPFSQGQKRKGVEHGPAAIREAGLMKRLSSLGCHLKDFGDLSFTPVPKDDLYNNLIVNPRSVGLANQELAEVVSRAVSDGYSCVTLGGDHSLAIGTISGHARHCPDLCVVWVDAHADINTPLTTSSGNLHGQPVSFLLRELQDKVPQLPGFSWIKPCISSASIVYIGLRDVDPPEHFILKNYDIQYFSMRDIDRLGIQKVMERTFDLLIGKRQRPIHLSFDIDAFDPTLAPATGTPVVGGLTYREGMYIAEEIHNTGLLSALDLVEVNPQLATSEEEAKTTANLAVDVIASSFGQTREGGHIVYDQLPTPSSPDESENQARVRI

[6] = target: T3, Proteasome subunit beta (Trypanosoma cruzi) (UniProt O96673); experiment: Trypanosoma cruzi proteasome chymotrypsin-like activity (TcProtChymo) assay.; further: in the data most compounds retested in dose-response had high values; type: functional; conditions: 9.37 µM
T3 sequence (whole entry): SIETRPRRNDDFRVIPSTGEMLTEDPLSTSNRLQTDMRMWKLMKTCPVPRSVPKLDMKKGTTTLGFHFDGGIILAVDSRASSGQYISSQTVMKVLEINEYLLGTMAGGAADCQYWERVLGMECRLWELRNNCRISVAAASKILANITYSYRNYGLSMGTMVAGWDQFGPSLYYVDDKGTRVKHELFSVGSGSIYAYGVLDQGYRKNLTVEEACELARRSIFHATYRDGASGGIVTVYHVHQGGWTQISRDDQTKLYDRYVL

Homo sapiens = species: Homo sapiens; experiment: To identify inhibition of the IFN signalling (Jak-Stat) pathway via expression of an eGFP reporter gene under the control of an IFN-stimulated response element (ISRE) containing MxA promoter.; type: functional; conditions: 30 µM
[7] = target: T4, Tyrosyl-tRNA synthetase, putative (Trypanosoma cruzi (strain CL Brener)) (UniProt Q4DSP6); experiment: Trypanosoma cruzi tyrosyl tRNA synthetase (TcYRS) _High Tyrosine SOP; type: functional; conditions: 30 µM; further: in the data most compounds retested in dose-response had high values
T4 sequence (whole entry): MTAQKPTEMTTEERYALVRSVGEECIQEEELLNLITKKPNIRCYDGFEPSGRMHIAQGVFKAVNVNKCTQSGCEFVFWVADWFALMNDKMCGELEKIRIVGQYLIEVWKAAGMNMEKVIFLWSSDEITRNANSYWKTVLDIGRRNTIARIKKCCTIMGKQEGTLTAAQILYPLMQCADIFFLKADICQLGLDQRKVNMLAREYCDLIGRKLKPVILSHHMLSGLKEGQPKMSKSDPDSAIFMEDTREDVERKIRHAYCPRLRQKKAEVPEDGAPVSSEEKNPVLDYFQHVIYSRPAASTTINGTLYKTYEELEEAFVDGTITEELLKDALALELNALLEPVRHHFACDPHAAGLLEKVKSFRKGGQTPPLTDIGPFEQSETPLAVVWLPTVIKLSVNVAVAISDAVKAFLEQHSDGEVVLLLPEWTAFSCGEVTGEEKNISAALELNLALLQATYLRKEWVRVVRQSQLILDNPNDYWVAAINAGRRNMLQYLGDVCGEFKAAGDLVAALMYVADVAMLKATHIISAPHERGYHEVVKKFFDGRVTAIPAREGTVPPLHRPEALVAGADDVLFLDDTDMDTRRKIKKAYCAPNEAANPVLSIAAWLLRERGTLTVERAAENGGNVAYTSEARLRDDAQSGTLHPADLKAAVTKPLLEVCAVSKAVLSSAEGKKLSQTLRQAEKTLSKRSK

[8] = target: T4, Tyrosyl-tRNA synthetase, putative (Trypanosoma cruzi (strain CL Brener)); experiment: Trypanosoma cruzi tyrosyl tRNA synthetase (TcYRS) SOP; type: functional; conditions: 30 µM
[9] = target: Chromo domain-containing protein 1 (Saccharomyces cerevisiae (strain ATCC 204508 / S288c) (Baker's yeast)) (UniProt P32657); experiment: ScCHD-1 Enzyme Inhibition Assay; type: functional; conditions: 30 µM; further: in the data most compounds retested in dose-response had high values
Chromo domain-containing protein 1 (Saccharomyces cerevisiae (strain ATCC 204508 / S288c) (Baker's yeast)), sequence (P32657 whole entry, the tested form may be a part): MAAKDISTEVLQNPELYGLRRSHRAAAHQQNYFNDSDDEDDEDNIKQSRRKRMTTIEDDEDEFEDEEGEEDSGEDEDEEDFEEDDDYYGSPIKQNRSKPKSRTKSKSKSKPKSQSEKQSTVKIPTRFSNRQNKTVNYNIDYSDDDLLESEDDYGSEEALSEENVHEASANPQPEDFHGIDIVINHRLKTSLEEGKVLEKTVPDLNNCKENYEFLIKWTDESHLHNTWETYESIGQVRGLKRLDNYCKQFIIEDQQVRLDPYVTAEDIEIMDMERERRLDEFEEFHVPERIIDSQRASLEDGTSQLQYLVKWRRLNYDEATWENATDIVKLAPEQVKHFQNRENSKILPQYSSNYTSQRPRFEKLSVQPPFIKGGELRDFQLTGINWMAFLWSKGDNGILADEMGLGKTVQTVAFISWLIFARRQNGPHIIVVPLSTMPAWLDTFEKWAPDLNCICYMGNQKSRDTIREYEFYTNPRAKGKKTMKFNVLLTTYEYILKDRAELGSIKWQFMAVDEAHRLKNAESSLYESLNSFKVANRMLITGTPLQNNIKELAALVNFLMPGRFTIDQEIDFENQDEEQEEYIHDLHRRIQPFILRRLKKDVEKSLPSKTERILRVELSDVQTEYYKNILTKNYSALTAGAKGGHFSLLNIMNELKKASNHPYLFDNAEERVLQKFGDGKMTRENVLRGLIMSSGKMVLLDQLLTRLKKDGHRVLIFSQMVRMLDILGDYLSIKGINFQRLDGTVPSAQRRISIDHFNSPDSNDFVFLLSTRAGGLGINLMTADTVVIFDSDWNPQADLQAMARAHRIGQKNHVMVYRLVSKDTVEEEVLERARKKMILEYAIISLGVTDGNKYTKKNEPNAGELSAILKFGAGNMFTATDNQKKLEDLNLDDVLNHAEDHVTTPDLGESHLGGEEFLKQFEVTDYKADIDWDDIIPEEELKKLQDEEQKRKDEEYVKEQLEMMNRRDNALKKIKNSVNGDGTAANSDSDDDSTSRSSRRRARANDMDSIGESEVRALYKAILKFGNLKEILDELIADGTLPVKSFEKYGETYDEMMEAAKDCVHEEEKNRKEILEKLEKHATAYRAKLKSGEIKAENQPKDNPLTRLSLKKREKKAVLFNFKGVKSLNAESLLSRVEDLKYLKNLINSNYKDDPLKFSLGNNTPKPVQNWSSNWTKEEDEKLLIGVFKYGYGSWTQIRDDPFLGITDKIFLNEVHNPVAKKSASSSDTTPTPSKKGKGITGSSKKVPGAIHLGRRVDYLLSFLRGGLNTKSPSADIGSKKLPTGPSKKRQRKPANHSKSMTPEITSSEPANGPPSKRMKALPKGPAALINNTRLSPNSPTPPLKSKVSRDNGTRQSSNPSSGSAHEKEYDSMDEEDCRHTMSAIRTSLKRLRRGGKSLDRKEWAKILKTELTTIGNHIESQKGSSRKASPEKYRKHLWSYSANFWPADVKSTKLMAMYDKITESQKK

Protein translocase subunit SecA (Escherichia coli (strain K12)), sequence (P10408 whole entry): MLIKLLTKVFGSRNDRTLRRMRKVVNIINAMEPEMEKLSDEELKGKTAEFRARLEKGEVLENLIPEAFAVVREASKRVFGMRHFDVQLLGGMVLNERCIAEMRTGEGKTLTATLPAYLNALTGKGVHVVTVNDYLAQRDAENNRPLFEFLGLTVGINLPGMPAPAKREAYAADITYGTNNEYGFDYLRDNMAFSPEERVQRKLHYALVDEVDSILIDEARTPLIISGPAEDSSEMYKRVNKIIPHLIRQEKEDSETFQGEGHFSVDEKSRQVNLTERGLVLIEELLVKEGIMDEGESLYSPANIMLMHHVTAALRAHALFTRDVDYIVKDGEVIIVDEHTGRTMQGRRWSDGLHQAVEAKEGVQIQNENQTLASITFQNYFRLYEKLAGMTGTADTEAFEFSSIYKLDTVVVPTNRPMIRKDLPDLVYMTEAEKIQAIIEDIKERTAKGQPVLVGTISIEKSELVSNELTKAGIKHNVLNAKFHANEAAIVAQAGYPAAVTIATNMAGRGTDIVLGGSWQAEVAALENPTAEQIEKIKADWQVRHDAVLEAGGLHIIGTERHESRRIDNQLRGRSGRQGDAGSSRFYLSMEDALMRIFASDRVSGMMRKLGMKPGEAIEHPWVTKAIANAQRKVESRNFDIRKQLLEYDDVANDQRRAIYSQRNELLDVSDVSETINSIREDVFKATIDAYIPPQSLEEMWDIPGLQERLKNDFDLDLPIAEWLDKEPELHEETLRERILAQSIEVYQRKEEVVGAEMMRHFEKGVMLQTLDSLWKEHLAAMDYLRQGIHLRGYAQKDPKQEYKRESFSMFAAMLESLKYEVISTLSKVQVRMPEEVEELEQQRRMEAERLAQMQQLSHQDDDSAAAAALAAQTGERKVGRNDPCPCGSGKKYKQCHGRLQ

SMILES: Cc1cc(CN2CCN(CC(O)c3ccccc3)CC2)no1 (stereo not given)
- Percent Effect [1]: -5.4%
- Percent Effect [2]: 10.1%
- Percent Effect [3]: -4.74%
- Percent Effect [4]: 1.14%
- Percent Effect (Trypanosoma cruzi): 7.65%
- Percent Effect [5]: 2.28%
- Percent Effect [6]: -0.0819%
- Percent Effect (Homo sapiens): -14.5%
- Percent Effect [7]: 6.4%
- Percent Effect [8]: 13.9%
- Percent Effect [9]: -1.57%

SMILES: O=c1nc(SCc2cccnc2)c2c(n1CCO)CCC2
- Percent Effect [1]: -1.99%
- Percent Effect [2]: 13.7%
- Percent Effect [3]: -3.57%
- Percent Effect [4]: 7.9%
- Percent Effect (Trypanosoma cruzi): 0.588%
- Percent Effect [5]: 5%
- Percent Effect [6]: 15.8%
- Percent Effect (Homo sapiens): 16.7%
- Percent Effect [7]: 6.45%
- Percent Effect [8]: 15%
- Percent Effect [9]: -7.2%

SMILES: Cc1ccc(CC(=O)N2CC[C@@H]3CN(CCN(C)C)CCO[C@@H]3C2)cc1
- Percent Effect [1]: -0.0347%
- Percent Effect [2]: 8.11%
- Percent Effect [3]: 9.51%
- Percent Effect [4]: -10.3%
- Percent Effect (Trypanosoma cruzi): -7.33%
- Percent Effect [5]: 2.87%
- Percent Effect [6]: 19.7%
- Percent Effect (Homo sapiens): 4.98%
- Percent Effect [7]: 4.32%
- Percent Effect [8]: 5.13%
- Percent Effect [9]: -4.03%

SMILES: Cc1cccc(NC(=O)N2CCCn3cnc(CN4CCCC4)c3C2)c1
- Percent Effect [1]: -3.65%
- Percent Effect [2]: 8.11%
- Percent Effect [3]: -3.2%
- Percent Effect [4]: -1.77%
- Percent Effect (Trypanosoma cruzi): 3.91%
- Percent Effect [5]: 0%
- Percent Effect [6]: 12.4%
- Percent Effect (Homo sapiens): -6.55%
- Percent Effect [7]: 16.8%
- Percent Effect [8]: 11%
- Percent Effect [9]: -4.14%

SMILES: Cn1cccc1C(=O)Nc1cc(F)ccc1OCC1CCCO1 (stereo not given)
- Percent Effect [1]: -2.17%
- Percent Effect [2]: -2.6%
- Percent Effect [3]: 2.66%
- Percent Effect [4]: 13.6%
- Percent Effect (Trypanosoma cruzi): 6.74%
- Percent Effect [5]: 2.85%
- Percent Effect [6]: 0.507%
- Percent Effect (Homo sapiens): 4.16%
- Percent Effect [7]: -5.83%
- Percent Effect [8]: 0%
- Percent Effect [9]: -1.65%

SMILES: O=C(Nc1cccc(CN2CCOC2=O)c1)N1CCSCC1
- Percent Effect [1]: -1.53%
- Percent Effect [2]: 12.5%
- Percent Effect [3]: -15.6%
- Percent Effect [4]: 9.65%
- Percent Effect (Trypanosoma cruzi): 2.04%
- Percent Effect [5]: 3.09%
- Percent Effect [6]: 23.3%
- Percent Effect (Homo sapiens): -2.05%
- Percent Effect [7]: 8.42%
- Percent Effect [8]: 15.4%
- Percent Effect [9]: 83.9%

SMILES: N#Cc1cccc(CN2CC[C@@H]3[C@@H]2CC(=O)N3Cc2cccnc2)c1
- Percent Effect [1]: -2.43%
- Percent Effect [2]: 16%
- Percent Effect [3]: 12.4%
- Percent Effect [4]: 1.95%
- Percent Effect (Trypanosoma cruzi): -4.72%
- Percent Effect [5]: -1.17%
- Percent Effect [6]: 13.7%
- Percent Effect (Homo sapiens): -10.2%
- Percent Effect [7]: 3.19%
- Percent Effect [8]: 11.5%
- Percent Effect [9]: -1.86%

SMILES: Cn1cc(CNc2ncnc3c2CCN(Cc2ccsc2)CC3)cn1
- Percent Effect [1]: -6.16%
- Percent Effect [2]: 13.3%
- Percent Effect [3]: -5.59%
- Percent Effect [4]: 29.3%
- Percent Effect (Trypanosoma cruzi): 4.97%
- Percent Effect [5]: 7.29%
- Percent Effect [6]: 17.1%
- Percent Effect (Homo sapiens): -4.35%
- Percent Effect [7]: 4.92%
- Percent Effect [8]: 16.1%
- Percent Effect [9]: -0.968%

SMILES: O=C(c1ccc(F)c(F)c1)N1CCCC(Nc2ccc(F)cc2)C1 (stereo not given)
- Percent Effect [1]: -2.99%
- Percent Effect [2]: -2.7%
- Percent Effect [3]: -4.26%
- Percent Effect [4]: 1.48%
- Percent Effect (Trypanosoma cruzi): 6.56%
- Percent Effect [5]: -2.86%
- Percent Effect [6]: 2.59%
- Percent Effect (Homo sapiens): 19.7%
- Percent Effect [7]: 6.88%
- Percent Effect [8]: 7.32%
- Percent Effect [9]: -2.35%

SMILES: CC(NC(=O)NCCNc1cnccn1)c1cccs1 (stereo not given)
- Percent Effect [1]: -1.5%
- Percent Effect [2]: 23.4%
- Percent Effect [3]: 1.73%
- Percent Effect [4]: 3.58%
- Percent Effect (Trypanosoma cruzi): 2.81%
- Percent Effect [5]: 2.49%
- Percent Effect [6]: 3.21%
- Percent Effect (Homo sapiens): -20.8%
- Percent Effect [7]: 8.74%
- Percent Effect [8]: 24.4%
- Percent Effect [9]: -11.5%

Reference: ChEMBL document CHEMBL3988442, “University of Dundee, Small-Polar-MMV Screening Library” (2021)
